Consider four compounds from PubChem BioAssay.

SMILES strings stand for the structures. Where “and” joins values, the source holds several entries; their conditions need not be identical. Identical values can stand only once. Calls of active or inactive are those of the source. Unless noted, the rule behind the calls is not given here.

Experiment [1] can be described thus: compounds binding Alexa647 anti-His antibody – biochemical, small-molecule microarray, 635 nm fluorescence, artefact control for SMM control protein annotation, primary screen (AID 1128).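 Note: score merges feature fluorescence with signal-to-noise for each printed compound spot.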 To be noted: higher = more signal.
For experiment [2], the system named is Human papillomavirus type 1a E7 protein (residues 1-88). As to the kind of experiment: HPV1a E7 small-molecule binders, primary screen, biochemical, small-molecule microarray, residues 1-88, 635 nm (AID 1129). The conditions noted are these: small-molecule microarray binding, fluorescence 635 nm; higher = more signal.
Experiment [3] deals with Focal adhesion kinase 1 (Homo sapiens) (UniProt Q05397). As to the kind of experiment: PTK2 protein binding on printed compound slides – biochemical, small-molecule microarray, 635/667 nm fluorescence, BSA, DTT, primary screen (AID 1130).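 Note: composite of spot emission at 667 nm and signal to noise over triplicate slides.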 To be noted: 635 nm fluorescence, higher = more signal.
Experiment [4] has as its system Fibrinogen (Alexa647-labelled). As to the kind of experiment: Alexa647-fibrinogen binding to printed small molecules – biochemical, small-molecule microarray, 635/667 nm fluorescence, artefact control for SMM control-protein annotation, profiling panel (AID 1131).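 Note: z-score merges 667 nm fluorescence with per-spot signal-to-noise over triplicate slides.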 To be noted: fibrinogen-A647 binding fluorescence, higher = more signal.
The target of experiment [5] is Follistatin (Homo sapiens) (UniProt P19883). As to the kind of experiment: FST protein binding to printed compounds – biochemical, small-molecule microarray, 635/667 nm fluorescence, primary screen (AID 1132). To be noted: 635 nm fluorescence, higher = more signal.
Experiment [6] deals with Fibroblast growth factor 2 (Homo sapiens) (UniProt P09038). As to the kind of experiment: basic fibroblast growth factor binding to printed compounds – biochemical, small-molecule microarray, 635/667 nm fluorescence, primary screen (AID 1133). To be noted: FGF2, fluorescence 635/667, higher = more signal.
Experiment [7] can be described thus: JC-1 mitochondrial potential readout, lung cancer cells – cell-based, A549, JC-1 fluorescence, basal, 24 h, 100 nL, profiling panel (AID 1138).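 Note: A549 lung adenocarcinoma cells under basal conditions with no added stimulus; test concentration not given here.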 The conditions noted are these: higher = more signal.
The next experiment relates to Lefty1. As to the kind of experiment: Lefty1 protein binding to printed compounds – biochemical, small-molecule microarray, 635/667 nm fluorescence, primary screen (AID 1139). The conditions noted are these: fluorescence 635/667, higher = more signal.
The subject of experiment [8] is wheat germ agglutinin (Triticum aestivum), Alexa647-labelled. As to the kind of experiment: Alexa647-WGA lectin binding to printed small molecules – biochemical, small-molecule microarray, 635/667 nm fluorescence, artefact control for SMM control-protein annotation, profiling panel (AID 1140).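 Note: score merges 667 nm feature emission with signal to noise over triplicate slides.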 To be noted: WGA-A647 binding, 635 nm fluorescence, higher = more signal.

For experiment [9], the target named is Luciferin 4-monooxygenase (Photinus pyralis) (UniProt P08659). As to the kind of experiment: inhibition of purified Photinus pyralis luciferase – biochemical, luminescence, purified enzyme, 2006 set, primary screen (AID 1141).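 Note: cell-free assay with purified firefly luciferase at 100 ng per well in PBS; test concentration not given here.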 To be noted: purified firefly luciferase, SteadyGlo luminescence, 30 min; higher = more signal, called active from +8 up or from −8 down.

In experiment [10] the test system is Wnt5a (protein binding on small-molecule microarray). As to the kind of experiment: small molecules binding Wnt5a protein – biophysical, small-molecule microarray, 635/667 nm fluorescence, primary screen (AID 1142).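 Note: fluorescence read at 667 nm with signal to noise per printed feature.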 The conditions noted are these: 635 nm fluorescence, higher = more signal.
Experiment [11] is described as follows: ATP-based viability of Huh7 replicon cells – cell-based, CellTiter-Glo luminescence, basal, 48 h, cytotoxicity control for HCV replication inhibitor project, primary screen (AID 1143).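 Note: Huh7 hepatoma cells carrying a hepatitis C replication reporter with no stimulus; test concentration not given here.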 The conditions noted are these: higher = more signal, called active from +8 up or from −8 down.
Experiment [12] in a line: Pseudomonas biofilm growth suppression – PAO1 strain, BacTiter-Glo luminescence, LB-PBS, primary screen (AID 1144). To be noted: P. aeruginosa PAO1 biofilm, 12 h, higher = more signal.
A short description of experiment [13]: basal CRE-LacZ reporter activity in PC12 – cell-based, unstimulated, primary screen (AID 1145). To be noted: no forskolin, luminescence, 4.5 h, higher = more signal, called active from +8 up or from −8 down.
A short description of experiment [14]: forskolin-driven CRE-LacZ activity in PC12 – cell-based, CRE-LacZ reporter, forskolin-stimulated, primary screen (AID 1146).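 Note: PC12 cells with 6xCRE LacZ reporter stimulated by forskolin 10 µM; beta-galactosidase reporter signal reflecting CREB driven transcription.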 To be noted: luminescence, 4.5 h, higher = more signal, called active from +8 up or from −8 down.
Experiment [15] has as its target Streptavidin (Streptomyces avidinii) (UniProt P22629). As to the kind of experiment: compounds binding control protein streptavidin – biophysical, small-molecule microarray, 635/667 nm fluorescence, artefact control for SMM compound annotation, primary screen (AID 1147).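 Note: signal reflects streptavidin binding to arrayed compounds as a control protein.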 The conditions noted are these: higher = more signal.
A short description of experiment [16]: probe aInhba binding on compound microarray – biochemical, small-molecule microarray, 635/667 nm fluorescence, primary screen (AID 1148).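 Note: score merges 667nm spot fluorescence with signal-to-noise for antibody binding to printed compounds.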 The conditions noted are these: higher = more signal.
For experiment [17], the target named is Torsin-1A (Homo sapiens) (UniProt O14656). As to the kind of experiment: TOR1A wild-type binding on microarray – cell lysate, small-molecule microarray, lysate, 635/667 nm, primary screen (AID 1149). The conditions noted are these: COS7 hTOR1A-WT lysate, 635 nm fluorescence, higher = more signal.
Experiment [18] shares this target. As to the kind of experiment: torsin A mutant lysate binding on microarrays – cell lysate, small-molecule microarray, COS7 lysate, 635/667 nm fluorescence, primary screen (AID 1150).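 Note: score pools 667 nm emission and signal to noise measuring lysate protein binding.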 The conditions noted are these: COS7 hTOR1A mutant lysate, 635 nm fluorescence, higher = more signal.
Experiment [19] concerns Sonic hedgehog protein (Shh). As to the kind of experiment: Sonic hedgehog microarray binding compounds – biochemical, small-molecule microarray, 635/667 nm fluorescence, primary screen (AID 1151).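 Note: Shh protein binding to compounds spotted on small-molecule microarray slides; score combines spot fluorescence intensity with signal-to-noise across triplicate slides.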 To be noted: 635 nm fluorescence, higher = more signal.

Fibroblast growth factor 2 (Homo sapiens), sequence (P09038 whole entry, looked up): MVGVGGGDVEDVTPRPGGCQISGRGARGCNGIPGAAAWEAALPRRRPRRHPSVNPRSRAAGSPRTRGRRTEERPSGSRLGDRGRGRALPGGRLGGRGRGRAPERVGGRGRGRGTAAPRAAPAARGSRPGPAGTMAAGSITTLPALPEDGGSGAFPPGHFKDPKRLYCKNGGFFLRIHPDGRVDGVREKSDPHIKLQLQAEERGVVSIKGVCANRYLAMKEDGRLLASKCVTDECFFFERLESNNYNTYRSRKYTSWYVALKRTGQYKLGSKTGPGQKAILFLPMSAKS
Luciferin 4-monooxygenase (Photinus pyralis), sequence (P08659 whole entry, looked up): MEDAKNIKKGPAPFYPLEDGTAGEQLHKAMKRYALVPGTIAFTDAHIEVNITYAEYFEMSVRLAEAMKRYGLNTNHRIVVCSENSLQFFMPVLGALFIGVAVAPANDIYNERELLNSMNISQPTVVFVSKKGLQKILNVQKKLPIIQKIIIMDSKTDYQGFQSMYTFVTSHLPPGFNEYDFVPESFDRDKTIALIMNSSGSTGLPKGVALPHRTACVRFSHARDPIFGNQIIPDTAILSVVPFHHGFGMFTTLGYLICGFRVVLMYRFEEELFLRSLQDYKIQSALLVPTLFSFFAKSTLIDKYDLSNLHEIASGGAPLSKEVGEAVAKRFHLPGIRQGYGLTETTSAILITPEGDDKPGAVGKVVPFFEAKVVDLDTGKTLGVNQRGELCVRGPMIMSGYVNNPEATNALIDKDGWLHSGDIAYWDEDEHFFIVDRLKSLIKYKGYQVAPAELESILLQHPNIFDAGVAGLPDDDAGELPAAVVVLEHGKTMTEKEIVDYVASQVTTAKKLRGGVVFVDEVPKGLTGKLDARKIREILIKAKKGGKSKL
Follistatin (Homo sapiens), sequence (P19883 whole entry, looked up): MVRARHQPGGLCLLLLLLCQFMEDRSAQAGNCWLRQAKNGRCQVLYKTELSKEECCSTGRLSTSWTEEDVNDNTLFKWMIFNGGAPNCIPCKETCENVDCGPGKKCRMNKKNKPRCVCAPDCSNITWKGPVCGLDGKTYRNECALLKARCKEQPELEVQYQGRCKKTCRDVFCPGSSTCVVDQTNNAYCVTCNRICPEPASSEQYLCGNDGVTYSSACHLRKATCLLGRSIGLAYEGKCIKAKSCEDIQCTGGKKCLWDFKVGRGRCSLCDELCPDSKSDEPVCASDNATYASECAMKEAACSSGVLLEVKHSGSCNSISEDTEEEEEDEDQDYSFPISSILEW
Streptavidin (Streptomyces avidinii), sequence (P22629 whole entry, looked up): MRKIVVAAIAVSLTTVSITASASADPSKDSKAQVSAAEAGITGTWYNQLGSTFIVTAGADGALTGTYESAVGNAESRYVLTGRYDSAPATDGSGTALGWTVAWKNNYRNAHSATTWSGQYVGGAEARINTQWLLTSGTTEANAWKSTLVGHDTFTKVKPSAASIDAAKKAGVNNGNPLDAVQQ
Torsin-1A (Homo sapiens), sequence (O14656 whole entry, looked up): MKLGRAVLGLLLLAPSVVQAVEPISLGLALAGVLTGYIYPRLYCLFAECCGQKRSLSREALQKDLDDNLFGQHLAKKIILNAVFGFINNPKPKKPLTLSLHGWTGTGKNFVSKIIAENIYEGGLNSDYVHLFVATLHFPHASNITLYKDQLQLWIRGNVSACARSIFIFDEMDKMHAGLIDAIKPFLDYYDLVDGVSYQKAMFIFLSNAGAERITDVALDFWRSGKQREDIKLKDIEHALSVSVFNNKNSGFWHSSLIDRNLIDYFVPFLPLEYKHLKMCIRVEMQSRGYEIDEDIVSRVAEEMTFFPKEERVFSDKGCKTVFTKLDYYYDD
Focal adhesion kinase 1 (Homo sapiens), sequence (Q05397 whole entry, looked up): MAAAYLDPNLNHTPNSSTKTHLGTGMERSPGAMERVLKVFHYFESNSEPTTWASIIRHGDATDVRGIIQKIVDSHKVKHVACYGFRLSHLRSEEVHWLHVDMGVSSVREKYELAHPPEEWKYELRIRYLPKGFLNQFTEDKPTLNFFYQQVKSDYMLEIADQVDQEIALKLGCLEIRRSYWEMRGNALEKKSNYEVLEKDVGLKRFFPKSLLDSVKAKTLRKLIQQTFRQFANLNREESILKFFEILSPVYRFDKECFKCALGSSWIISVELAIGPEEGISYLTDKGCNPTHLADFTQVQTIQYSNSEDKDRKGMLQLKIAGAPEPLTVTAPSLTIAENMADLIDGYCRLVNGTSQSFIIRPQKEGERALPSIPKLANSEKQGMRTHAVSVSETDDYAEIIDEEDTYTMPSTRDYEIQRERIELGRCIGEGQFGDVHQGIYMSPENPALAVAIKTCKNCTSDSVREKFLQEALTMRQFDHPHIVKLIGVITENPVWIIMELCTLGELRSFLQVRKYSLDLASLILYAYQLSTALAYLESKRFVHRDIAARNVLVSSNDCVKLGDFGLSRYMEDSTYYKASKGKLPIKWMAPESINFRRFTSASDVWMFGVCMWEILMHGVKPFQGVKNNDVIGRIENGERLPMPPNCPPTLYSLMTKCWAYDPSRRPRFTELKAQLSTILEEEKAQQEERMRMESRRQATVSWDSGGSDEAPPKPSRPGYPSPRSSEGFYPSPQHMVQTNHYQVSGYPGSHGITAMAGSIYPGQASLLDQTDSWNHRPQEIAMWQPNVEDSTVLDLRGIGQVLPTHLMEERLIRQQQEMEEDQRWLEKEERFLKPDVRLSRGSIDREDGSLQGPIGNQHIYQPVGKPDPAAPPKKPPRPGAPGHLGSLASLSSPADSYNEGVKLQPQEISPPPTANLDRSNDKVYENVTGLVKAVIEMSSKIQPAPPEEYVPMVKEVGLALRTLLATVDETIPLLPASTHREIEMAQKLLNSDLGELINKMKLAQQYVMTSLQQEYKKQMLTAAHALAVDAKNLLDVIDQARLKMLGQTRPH

`CCOC(=O)C[C@H]1[C@H](OC(=O)c2ccccc2-c2ccccc2)[C@@H](NC(=O)Cc2ccc(OC)cc2)c2cc(OCCCO)ccc2N1C(=O)c1ccc2ccccc2n1`: the composite z-score in [1] is 0.206 and -0.185; in experiment [2] it was 0.24 and 0.622; in [3] it was -0.0875 and 0.194; in experiment [4], 0.524 and 0.464; in experiment [5], 0.392 and 0.546; in [6], 0.714 and 0.119. Further, the composite z-score with Lefty1 is 0.0614 and 1.07; in experiment [8] it was 0.172 and 0.238; in [10], 0.0561 and 0.261; in experiment [15], 0.241 and 0.27; in experiment [16], 0.0543 and 0.168; with Torsin-1A (Homo sapiens) [17] it was 0.0122 and -0.0425. For the same compound, the composite z-score with Torsin-1A (Homo sapiens) [18] is 0.19 and 0.686; in [19], 0.207 and 0.3. Also, the z-score is 3.49 and 0.601 in experiment [7]; -0.391 (inactive) and -0.85 (inactive) in [9]; -0.319 (inactive) and 0.66 (inactive) in experiment [11]; -0.568 (inactive) in [12]; 7.64 (inactive) and -1.13 (inactive) in [13]; -0.809 (inactive) and -0.751 (inactive) in experiment [14].
Regarding `C[C@@H]1CC[C@H]2C(=O)O[C@H](CN=[N+]=[N-])CN2[C@H]1c1ccc(Br)cc1`, the composite z-score in experiment [1] was 0.755 and 0.806; in [2] it was -0.841 and -0.245; in [3] it was 0.073 and 0.0778; in [4] it was 0.142 and 0.149; in experiment [5] it was 0.506 and -0.488; in experiment [6], 0.0443 and -0.132. Further, the composite z-score in the experiment with Lefty1 was 0.212 and 0.0831; in experiment [8] it was -0.276 and -0.0024; in experiment [10], -0.0328 and -0.216; in experiment [15] it was -0.167 and 0.0058; in [16] it was 0.0232 and -0.154; with Torsin-1A (Homo sapiens) [17], 0.225 and 0.372. The composite z-score is 0.455 and 0.101 with Torsin-1A (Homo sapiens) [18]; 0.286 and -0.196 in experiment [19]. In addition, the z-score is 0.703 and 0.206 in [7]; 0.788 (inactive) and -1.42 (inactive) in experiment [9]; -2.85 (inactive) and -0.512 (inactive) in experiment [11]; -0.203 (inactive) and -0.277 (inactive) in [12]; -0.162 (inactive) and 3.89 (inactive) in experiment [13]; -0.177 (inactive) and -0.414 (inactive) in experiment [14].
`CO[C@@H]1COC(=O)CC=C[C@H](C)COC(=O)[C@H](C)NC(=O)CC=C[C@H]1C`: the composite z-score is 0.401 in experiment [1]; -0.375 in [2]; -0.0308 in experiment [3]; -0.607 in experiment [4]; 1.11 in experiment [5]; 1.72 in experiment [6]. For the same compound, the composite z-score in the experiment with Lefty1 is 1.03; in [8], -0.587; in experiment [10] it was 0.144; in [15], 0.477; in experiment [16], -0.208; with Torsin-1A (Homo sapiens) [17], 0.919. Besides, the figures for the composite z-score (with Torsin-1A (Homo sapiens) [18]; in experiment [19]) were 1.16 and 1.19, respectively. Moreover, the z-score is 0.521 in [7]; -0.394 (inactive) in experiment [9]; 0.178 (inactive) in experiment [11]; 0.213 (inactive) in experiment [12]; 1.24 (inactive) in [13]; -0.218 (inactive) in experiment [14].
Consider `C=CC[C@H](O)c1ccc(OCCO)cc1`, for which the composite z-score was 0.185 and 0.0367 in [1]; -1.1 and -1.32 in experiment [2]; -1.14 and -0.38 in experiment [3]; -0.0902 and -3.21 in experiment [4]; 0.519 and 0.726 in experiment [5]; -0.442 and 0.17 in experiment [6]. Moreover, the composite z-score was -0.748 and -0.0547 in the experiment with Lefty1; 0.542 and 0.645 in experiment [8]; -0.0223 and -0.614 in experiment [10]; -0.893 and -1.41 in [15]; -0.0371 and -0.497 in experiment [16]; -0.646 and -1.69 in the experiment with Torsin-1A (Homo sapiens) [17]. Moreover, the composite z-score with Torsin-1A (Homo sapiens) [18] was -0.0897 and -1.66; in experiment [19], -0.125 and 0.891. Also, the z-score in [7] is -0.441 and 0.564; in [9], -1.15 (inactive) and -1.17 (inactive); in experiment [11] it was -1.36 (inactive) and -0.878 (inactive); in experiment [12], -0.809 (inactive) and -0.0923 (inactive); in experiment [13] it was -0.925 (inactive) and 0.18 (inactive); in experiment [14], -0.506 (inactive) and -0.0908 (inactive).
